# Laboratory results: PubChem BioAssay
# Calls of active or inactive are those of the source.
# Key:
# [1] = small molecules captured by biotinylated probe aFSTL3 – biochemical, small-molecule microarray, fluorescence 635/667, stem cell growth factor project, primary screen (AID 1064); conditions: higher = more signal;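 also: measures binding of the biotinylated anti-FSTL3 antibody to printed compounds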
# [2] = binders from COS7 lysate, DM2A8 probe, primary screen, torsin A project, cell lysate, small-molecule microarray, fluorescence 635/667 (AID 1065); conditions: higher = more signal, COS7 lysate expressing mutant human TOR1A
# [3] = small molecules captured by biotinylated probe aFGF2 – biochemical, small-molecule microarray, fluorescence 635/667, stem cell growth factor project, primary screen (AID 1067); conditions: higher = more signal;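 also: measures binding of biotinylated aFGF2 protein to printed compounds on slides; z-score merges feature fluorescence and signal-to-noise across triplicate slides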
# [4] = small molecules captured by biotinylated probe aFGF10 – biochemical, small-molecule microarray, fluorescence 635/667, stem cell growth factor project, primary screen (AID 1071); conditions: higher = more signal;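 also: score merges 667 nm spot intensity and signal to noise from triplicate slides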
# [5] = molecular target: Neurogenic locus notch homolog protein 2 (Homo sapiens) (UniProt Q04721); assay: small molecules binding Notch2 protein – biochemical, small-molecule microarray, 635 nm fluorescence, stem cell growth factors, primary screen (AID 1073); conditions: higher = more signal
# [6] = molecular target: Pro-neuregulin-1, membrane-bound isoform (Homo sapiens) (UniProt Q02297); assay: small molecules binding neuregulin-1 protein – biochemical, small-molecule microarray, fluorescence 635/667, psychiatric disease protein project, primary screen (AID 1075); conditions: NRG1 binding, 635 nm fluorescence, higher = more signal;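 also: score combines 667 nm spot fluorescence with signal to noise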
# [7] = test system: Neuregulin-1 EGF-like domain; assay: small molecules binding NRG1 EGF domain – biochemical, small-molecule microarray, 635 nm fluorescence, primary screen (AID 1081); conditions: higher = more signal;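 also: binding of the protein to compounds printed on small-molecule microarray slides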
# [8] = FRG1 expression reporter modulators in myotubes – cell-based, C2C12 myotubes, firefly/Renilla luciferase, luminescence, FRG1 inhibition for FSHD, primary screen (AID 1084); conditions: FRG1 promoter luciferase, higher = more signal, called active from +8 up or from −8 down
# [9] = small molecules captured by biotinylated probe aFST – biochemical, small-molecule microarray, fluorescence 635/667, stem cell growth factor project, primary screen (AID 1086); conditions: higher = more signal;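 also: score merges 667 nm fluorescence with signal-to-noise of each printed compound spot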
# [10] = binders of probe aHhip on microarray, primary screen, stem cell growth factor project, biochemical, small-molecule microarray, fluorescence 635/667 (AID 1087); conditions: higher = more signal;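 also: score merges spot fluorescence at 667nm with spot signal to noise ratio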
# Chain of Pro-neuregulin-1, membrane-bound isoform (Homo sapiens) (Q02297 whole entry, looked up, the tested form may be a part, canonical isoform): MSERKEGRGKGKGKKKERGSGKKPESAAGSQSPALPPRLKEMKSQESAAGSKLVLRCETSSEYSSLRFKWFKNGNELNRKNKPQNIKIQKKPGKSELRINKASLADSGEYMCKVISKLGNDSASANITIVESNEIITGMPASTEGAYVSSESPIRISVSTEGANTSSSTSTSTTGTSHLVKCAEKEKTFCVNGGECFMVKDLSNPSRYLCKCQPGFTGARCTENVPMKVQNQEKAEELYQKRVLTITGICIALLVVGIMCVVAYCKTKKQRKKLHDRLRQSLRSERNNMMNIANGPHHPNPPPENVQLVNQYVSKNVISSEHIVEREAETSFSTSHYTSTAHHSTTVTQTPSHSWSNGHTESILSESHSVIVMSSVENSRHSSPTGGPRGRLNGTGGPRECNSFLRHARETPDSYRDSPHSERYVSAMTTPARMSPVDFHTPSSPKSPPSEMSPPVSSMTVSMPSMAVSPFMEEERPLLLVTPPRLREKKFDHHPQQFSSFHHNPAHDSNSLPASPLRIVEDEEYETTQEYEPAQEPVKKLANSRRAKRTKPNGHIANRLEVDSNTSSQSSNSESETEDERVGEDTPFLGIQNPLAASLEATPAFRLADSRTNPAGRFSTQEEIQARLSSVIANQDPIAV
# Chain of Neurogenic locus notch homolog protein 2 (Homo sapiens) (Q04721 whole entry, looked up, canonical isoform): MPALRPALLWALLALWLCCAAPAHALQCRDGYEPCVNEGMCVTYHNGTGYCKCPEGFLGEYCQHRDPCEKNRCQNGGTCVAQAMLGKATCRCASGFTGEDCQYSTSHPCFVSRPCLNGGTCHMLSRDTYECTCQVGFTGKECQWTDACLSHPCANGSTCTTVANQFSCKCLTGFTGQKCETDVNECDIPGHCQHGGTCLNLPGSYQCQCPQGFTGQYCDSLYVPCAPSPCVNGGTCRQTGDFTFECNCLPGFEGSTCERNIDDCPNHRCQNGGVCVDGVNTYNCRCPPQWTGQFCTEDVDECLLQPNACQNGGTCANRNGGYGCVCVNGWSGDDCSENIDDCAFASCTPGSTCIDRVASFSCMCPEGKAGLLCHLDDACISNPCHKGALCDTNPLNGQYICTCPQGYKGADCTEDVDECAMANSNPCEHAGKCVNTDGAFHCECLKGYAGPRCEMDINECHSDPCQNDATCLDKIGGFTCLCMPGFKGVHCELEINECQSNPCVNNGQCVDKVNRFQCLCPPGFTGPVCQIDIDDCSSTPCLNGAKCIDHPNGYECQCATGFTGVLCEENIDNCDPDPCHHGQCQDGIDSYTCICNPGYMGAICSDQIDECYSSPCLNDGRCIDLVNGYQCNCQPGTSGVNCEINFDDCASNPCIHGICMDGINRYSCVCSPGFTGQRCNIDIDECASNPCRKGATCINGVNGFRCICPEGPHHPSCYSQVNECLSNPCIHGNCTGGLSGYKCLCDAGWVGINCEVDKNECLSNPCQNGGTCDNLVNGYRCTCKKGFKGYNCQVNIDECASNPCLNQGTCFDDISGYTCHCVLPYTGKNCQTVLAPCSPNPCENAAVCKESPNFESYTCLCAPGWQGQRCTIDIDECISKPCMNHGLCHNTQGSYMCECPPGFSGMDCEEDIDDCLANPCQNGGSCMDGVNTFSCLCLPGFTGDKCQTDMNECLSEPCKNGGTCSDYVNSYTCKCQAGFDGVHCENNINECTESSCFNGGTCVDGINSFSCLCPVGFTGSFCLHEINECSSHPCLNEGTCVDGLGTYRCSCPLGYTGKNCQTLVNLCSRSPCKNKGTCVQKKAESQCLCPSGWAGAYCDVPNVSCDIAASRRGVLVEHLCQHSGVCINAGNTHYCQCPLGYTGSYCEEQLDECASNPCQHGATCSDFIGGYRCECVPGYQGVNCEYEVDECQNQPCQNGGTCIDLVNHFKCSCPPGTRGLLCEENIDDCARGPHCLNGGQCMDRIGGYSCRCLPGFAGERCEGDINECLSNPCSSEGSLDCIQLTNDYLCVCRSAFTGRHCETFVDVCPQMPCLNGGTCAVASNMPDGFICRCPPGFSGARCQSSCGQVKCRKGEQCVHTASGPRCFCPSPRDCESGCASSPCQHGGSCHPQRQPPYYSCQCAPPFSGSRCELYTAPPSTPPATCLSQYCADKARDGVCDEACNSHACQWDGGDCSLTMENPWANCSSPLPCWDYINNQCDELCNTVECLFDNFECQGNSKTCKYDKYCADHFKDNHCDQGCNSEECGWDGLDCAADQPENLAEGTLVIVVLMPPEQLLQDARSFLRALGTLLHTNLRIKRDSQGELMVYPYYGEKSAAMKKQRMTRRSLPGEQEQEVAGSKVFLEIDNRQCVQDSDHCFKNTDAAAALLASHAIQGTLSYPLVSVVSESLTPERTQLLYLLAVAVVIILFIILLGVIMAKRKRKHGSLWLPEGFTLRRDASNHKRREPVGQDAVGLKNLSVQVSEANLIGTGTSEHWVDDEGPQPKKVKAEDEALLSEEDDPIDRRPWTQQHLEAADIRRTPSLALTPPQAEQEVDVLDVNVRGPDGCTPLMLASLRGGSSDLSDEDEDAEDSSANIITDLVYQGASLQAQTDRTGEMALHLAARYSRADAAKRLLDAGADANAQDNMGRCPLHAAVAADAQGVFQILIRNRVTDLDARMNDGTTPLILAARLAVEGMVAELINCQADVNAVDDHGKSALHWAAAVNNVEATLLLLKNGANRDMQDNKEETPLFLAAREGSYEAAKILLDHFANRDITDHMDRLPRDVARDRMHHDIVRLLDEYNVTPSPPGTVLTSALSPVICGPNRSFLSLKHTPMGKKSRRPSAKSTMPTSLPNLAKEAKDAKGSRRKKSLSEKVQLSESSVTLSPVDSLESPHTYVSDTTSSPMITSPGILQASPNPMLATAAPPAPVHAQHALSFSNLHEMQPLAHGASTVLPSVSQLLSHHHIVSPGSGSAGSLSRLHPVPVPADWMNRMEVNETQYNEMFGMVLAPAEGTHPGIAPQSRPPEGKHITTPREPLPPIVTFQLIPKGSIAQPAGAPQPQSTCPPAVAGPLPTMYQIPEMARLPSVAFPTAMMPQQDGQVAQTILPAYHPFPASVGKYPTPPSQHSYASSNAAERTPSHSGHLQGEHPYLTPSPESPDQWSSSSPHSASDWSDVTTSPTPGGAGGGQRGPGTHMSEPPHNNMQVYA
smiles,measurement,setting,value
C=CCNC(=O)[C@H]1[C@@H]2C(=O)O[C@@H](c3ccccc3)[C@@H](c3ccccc3)N2[C@@H](c2ccc(O)cc2)[C@]12C(=O)N(C(=O)OCCOC)c1ccc(C#CCC(C(=O)OC)C(=O)OC)cc12,composite z-score,[1],-0.114
same,composite z-score,[2],0.85
same,composite z-score,[3],-0.0422
same,composite z-score,[4],0.453
same,composite z-score,[5],0.719
same,composite z-score,[6],0.225
same,composite z-score,[7],1.21
same,z-score,[8],0.172 (inactive)
same,composite z-score,[9],0.376
same,composite z-score,[10],-0.162
C=C(COC)/C(=C/C[C@@H](OC(C)=O)c1ccc(CO)o1)c1cc(C(=O)OC)ccc1OC,composite z-score,[1],-0.22
same,composite z-score,[2],0.707
same,composite z-score,[3],-0.111
same,composite z-score,[4],0.851
same,composite z-score,[5],-0.378
same,composite z-score,[6],1.46
same,composite z-score,[7],1.3
same,z-score,[8],0.435 (inactive)
same,composite z-score,[9],-0.179
same,composite z-score,[10],-0.0994
CCOC(=O)C1=C[C@@H](C(C)(C)C)N(S(=O)(=O)c2ccc(C)cc2)[C@H]1c1ccc(C)cc1,composite z-score,[1],-0.173
same,composite z-score,[2],0.577
same,composite z-score,[3],0.135
same,composite z-score,[4],1.13
same,composite z-score,[5],1.68
same,composite z-score,[6],0.877
same,composite z-score,[7],0.894
same,z-score,[8],-2.53 (inactive)
same,composite z-score,[9],1.8
same,composite z-score,[10],0.245
CN(C)CCCNC(=O)[C@@H]1c2ccccc2C(=O)N(C2CCCCC2)[C@H]1c1ccc(CO)cc1,composite z-score,[1],-0.537
same,composite z-score,[2],0.249
same,composite z-score,[3],0.0036
same,composite z-score,[4],0.577
same,composite z-score,[5],1.57
same,composite z-score,[6],1.59
same,composite z-score,[7],1.41
same,z-score,[8],-0.988 (inactive)
same,composite z-score,[9],0.434
same,composite z-score,[10],-0.131
O=C(NCC(O)CO)[C@@]1(CCS(=O)(=O)c2ccccc2)COC(c2ccc(OCCCO)cc2)=N1 (stereo not given in full),composite z-score,[1],1.05
same,composite z-score,[2],1.85
same,composite z-score,[3],0.0729
same,composite z-score,[4],0.25
same,composite z-score,[5],1.45
same,composite z-score,[6],2.12
same,composite z-score,[7],1.41
same,z-score,[8],-1.16 (inactive)
same,composite z-score,[9],1.1
same,composite z-score,[10],-0.214
COc1ccc(C#Cc2ccc3c(c2)[C@]2(C(=O)N3)[C@H](C(=O)N3CCCCCCC3)[C@H]3C(=O)O[C@H](c4ccccc4)[C@H](c4ccccc4)N3[C@@H]2c2ccc(O)cc2)cc1,composite z-score,[1],2.46
same,composite z-score,[2],0.578
same,composite z-score,[3],0.102
same,composite z-score,[4],0.295
same,composite z-score,[5],0.97
same,composite z-score,[6],-0.234
same,composite z-score,[7],1.24
same,z-score,[8],0.626 (inactive)
same,composite z-score,[9],2.24
same,composite z-score,[10],0.606
C=CCC(OC(C)=O)[C@@H]1[C@@H](N(Cc2ccc(-c3cccc(C(F)(F)F)c3)o2)C(=O)Cc2ccc(OC)cc2)c2cc(OCCCO)ccc2N1C(=O)Cc1ccc2ccccc2c1 (stereo not given in full),composite z-score,[1],-0.131
same,composite z-score,[2],-0.919
same,composite z-score,[3],-0.0715
same,composite z-score,[4],-0.139
same,composite z-score,[5],-0.696
same,composite z-score,[6],0.465
same,composite z-score,[7],0.113
same,z-score,[8],-0.734 (inactive)
same,composite z-score,[9],0.069
same,composite z-score,[10],0.0505
C=C[C@@H](C)[C@@H](OC(=O)Nc1ccc(SC)cc1)c1ccc(OCCO)cc1,composite z-score,[1],0.004
same,composite z-score,[2],0.81
same,composite z-score,[3],0.0918
same,composite z-score,[4],0.447
same,composite z-score,[5],-0.202
same,composite z-score,[6],1.41
same,composite z-score,[7],1.26
same,z-score,[8],10.5 (active)
same,composite z-score,[9],0.051
same,composite z-score,[10],0.0373
CCCNC(=O)[C@@]1(Sc2ccc(C)cc2)CC(=O)N(C2CCCCC2)[C@@H]1c1ccc(CO)cc1I,composite z-score,[1],0.152
same,composite z-score,[2],0.481
same,composite z-score,[3],-0.0788
same,composite z-score,[4],0.182
same,composite z-score,[5],0.517
same,composite z-score,[6],0.772
same,composite z-score,[7],1.25
same,z-score,[8],-3.57 (inactive)
same,composite z-score,[9],-0.0962
same,composite z-score,[10],-0.383
Cc1ccc(S[C@]2(C(=O)NC(C)C)CC(=O)N(C(C)C)[C@@H]2c2ccc(CO)cc2I)cc1,composite z-score,[1],-0.244
same,composite z-score,[2],-0.242
same,composite z-score,[3],-0.0272
same,composite z-score,[4],0.145
same,composite z-score,[5],0.0213
same,composite z-score,[6],0.637
same,composite z-score,[7],1.05
same,z-score,[8],-0.13 (inactive)
same,composite z-score,[9],-0.198
same,composite z-score,[10],0.0749
COC(=O)C(CC#Cc1ccc2c(c1)[C@]1(C(=O)N2)[C@H](c2ccc(OCCO)cc2)N2[C@H](c3ccccc3)[C@H](c3ccccc3)OC(=O)[C@H]2[C@@H]1C(=O)N1CCN(c2ncccn2)CC1)C(=O)OC,composite z-score,[1],-0.505
same,composite z-score,[2],1.01
same,composite z-score,[3],0.0275
same,composite z-score,[4],1.12
same,composite z-score,[5],1.51
same,composite z-score,[6],0.746
same,composite z-score,[7],1.27
same,z-score,[8],1.45 (inactive)
same,composite z-score,[9],0.643
same,composite z-score,[10],0.386
O=C1C2C=CC(C(O)c3ccco3)N(Nc3ccccc3)C2C(=O)N1c1ccccc1 (stereo not given),composite z-score,[1],0.76
same,composite z-score,[2],-0.79
same,composite z-score,[3],-0.0767
same,composite z-score,[4],-0.216
same,composite z-score,[5],-0.331
same,composite z-score,[6],0.944
same,composite z-score,[7],1.08
same,z-score,[8],0.64 (inactive)
same,composite z-score,[9],0.225
same,composite z-score,[10],-0.134
CN1C(=O)C2C=CC(C(O)c3ccc(I)cc3)N(Nc3ccccc3)C2C1=O (stereo not given),composite z-score,[1],0.131
same,composite z-score,[2],0.238
same,composite z-score,[3],0.0253
same,composite z-score,[4],0.846
same,composite z-score,[5],1.26
same,composite z-score,[6],1.56
same,composite z-score,[7],1.24
same,z-score,[8],0.266 (inactive)
same,composite z-score,[9],0.942
same,composite z-score,[10],0.142
CCOC(=O)C[C@H]1[C@H](OC(=O)c2ccc(C(=O)c3ccccc3)cc2)[C@@H](NC(=O)CC(C)C)c2cc(OCCCO)ccc2N1C(=O)Cc1ccc(OC)cc1,composite z-score,[1],0.134
same,composite z-score,[2],0.819
same,composite z-score,[3],-0.105
same,composite z-score,[4],0.209
same,composite z-score,[5],0.342
same,composite z-score,[6],0.517
same,composite z-score,[7],0.2
same,z-score,[8],-1.69 (inactive)
same,composite z-score,[9],0.51
same,composite z-score,[10],-0.0074
CC(C)CCC[C@@H](C)[C@H]1CC[C@@]2(C)C3=C(CC[C@]12C)[C@@]1(C)CC[C@H](OC(=O)c2ccccc2)C(C)(C)C1CC3 (stereo not given in full),composite z-score,[1],-0.438
same,composite z-score,[2],0.299
same,composite z-score,[3],-0.0916
same,composite z-score,[4],0.157
same,composite z-score,[5],0.474
same,composite z-score,[6],0.0304
same,composite z-score,[7],-0.0239
same,z-score,[8],-0.374 (inactive)
same,composite z-score,[9],0.526
same,composite z-score,[10],0.93
CC(CO)N1C(=O)[C@@H]2[C@H]3C(=O)OCC=C[C@H]3OC23C=CCN(c2ccc(Cl)cc2)C(=O)[C@@H]13 (stereo not given in full),composite z-score,[1],1.22
same,composite z-score,[2],-1.45
same,composite z-score,[3],-0.19
same,composite z-score,[4],-1.14
same,composite z-score,[5],-1.68
same,composite z-score,[6],-0.87
same,composite z-score,[7],0.688
same,z-score,[8],0.529 (inactive)
same,composite z-score,[9],-0.672
same,composite z-score,[10],-0.169
